Source: PubChem BioAssay (NCATS)
Records with an inconclusive call do not appear. A number with no mark means an inactive call. Calls of active or inactive are those of the source. Calls come from the whole dose curve.

Assay: Primary qHTS for Huh7 cytotoxicity: counterscreen for inhibitors of MERS-S pseudotyped particle cell entry (AID 1479147)
Conditions: cell viability read-out; series mostly up to 57.1 µM; activity change, negative = cytotoxicity: at the top concentration
% is set by controls: 0 for no effect and ±100 for the full control effect.

Q: For `CC(C)C1CCC(C(=O)N[C@H](Cc2ccccc2)C(=O)O)CC1` (some centres not stated), which “outcome” value is on record?
A: inactive

Q: Which “activity change, negative = cytotoxicity” value does the source give for `CN(C)CCOC(C)(c1ccccc1)c1ccccn1` (configuration not stated) here?
A: -12.6%

Q: Which “outcome” value does the source give for `Cc1onc(-c2ccccc2Cl)c1C(=O)N[C@@H]1C(=O)N2[C@@H]1SC(C)(C)[C@@H]2C(=O)O` here?
A: inactive

Q: Which “activity change, negative = cytotoxicity” value does the source give for `CC(C(=O)O)c1cccc(C(=O)c2ccccc2)c1` (configuration not stated) here?
A: 2.2%

Q: For `COC(=O)Nc1nc2ccc(C(=O)c3ccccc3)cc2[nH]1`, which “activity change, negative = cytotoxicity” value is on record?
A: -14.6%

Q: For `Cc1nc2n(c(=O)c1CCN1CCC(c3noc4cc(F)ccc34)CC1)CCC[C@H]2O`, which “outcome” value is on record?
A: inactive [at 26.4 µM]

Q: Which “outcome” value does the source give for `Cc1cc2c(s1)Nc1ccccc1N=C2N1CCN(C)CC1` here?
A: inactive

Q: Which “outcome” value does the source give for `COc1ccccc1OCC(O)CN1CCN(CC(=O)Nc2c(C)cccc2C)CC1` (configuration not stated) here?
A: inactive

Q: For `Cc1cn([C@H]2C[C@H](N=[N+]=[N-])[C@@H](CO)O2)c(=O)[nH]c1=O`, which “activity change, negative = cytotoxicity” value is on record?
A: 1.82%

Q: Which “outcome” value does the source give for `OCCN1C[C@H](O)[C@@H](O)[C@H](O)[C@H]1CO` here?
A: inactive

Q: For `CC(c1cc2ccccc2s1)N(O)C(N)=O` (configuration not stated), which “outcome” value is on record?
A: inactive

Q: With `Cc1ccc(C(=O)c2cc(O)c(O)c([N+](=O)[O-])c2)cc1` as the compound, how does the “outcome” value read?
A: inactive

Q: For `COc1ccc([C@@H]2Sc3ccccc3N(CCN(C)C)C(=O)[C@@H]2OC(C)=O)cc1`, which “activity change, negative = cytotoxicity” value is on record?
A: 2%

Q: With `CCCCS(=O)(=O)N[C@@H](Cc1ccc(OCCCCC2CCNCC2)cc1)C(=O)O` as the compound, how does the “outcome” value read?
A: inactive

Q: With `CC1(C)S[C@@H]2[C@H](NC(=O)[C@H](N)c3ccccc3)C(=O)N2[C@H]1C(=O)O` as the compound, how does the “outcome” value read?
A: inactive

Q: Which “activity change, negative = cytotoxicity” value does the source give for `CC(N)C12CC3CC(CC(C3)C1)C2` (configuration not stated) here?
A: -19.1%

Q: With `O=C(c1ccccc1)c1ccc2n1CCC2C(=O)O` (configuration not stated) as the compound, how does the “outcome” value read?
A: inactive

Q: Which “outcome” value does the source give for `CCCCc1ncc(/C=C(\Cc2cccs2)C(=O)O)n1Cc1ccc(C(=O)O)cc1` here?
A: inactive

Q: For `CN1CCC[C@@H]1Cc1c[nH]c2ccc(CCS(=O)(=O)c3ccccc3)cc12`, which “activity change, negative = cytotoxicity” value is on record?
A: -5.22%

Q: For `CC(C)NC[C@@H](O)COc1ccc(CC(N)=O)cc1`, which “activity change, negative = cytotoxicity” value is on record?
A: 2.67%

Q: For `CC(=O)O[C@@]12CO[C@@H]1C[C@H](O)[C@@]1(C)C(=O)[C@H](O)C3=C(C)[C@@H](OC(=O)[C@H](O)[C@@H](NC(=O)OC(C)(C)C)c4ccccc4)C[C@@](O)([C@@H](OC(=O)c4ccccc4)[C@H]21)C3(C)C`, which “outcome” value is on record?
A: inactive

Q: Which “activity change, negative = cytotoxicity” value does the source give for `Cc1ccnc2c1NC(=O)c1cccnc1N2C1CC1` here?
A: 2.25%

Q: Which “outcome” value does the source give for `Cc1ccccc1C(=O)Nc1ccc(C(=O)N2CCCC(O)c3cc(Cl)ccc32)c(C)c1` (configuration not stated) here?
A: inactive

Q: With `CCOc1ccccc1OCCN[C@H](C)Cc1ccc(OC)c(S(N)(=O)=O)c1` as the compound, how does the “outcome” value read?
A: inactive

Q: Which “outcome” value does the source give for `C=C(c1ccc(C(=O)O)cc1)c1cc2c(cc1C)C(C)(C)CCC2(C)C` here?
A: inactive

Q: For `CN1CCN(C2=Nc3cc(Cl)ccc3Nc3ccccc32)CC1`, which “outcome” value is on record?
A: inactive

Q: With `CN(C)CCc1c[nH]c2ccc(C[C@H]3COC(=O)N3)cc12` as the compound, how does the “outcome” value read?
A: inactive

Q: Which “outcome” value does the source give for `CNS(=O)(=O)CCc1ccc2[nH]cc(C3CCN(C)CC3)c2c1` here?
A: inactive

Q: Which “outcome” value does the source give for `CCCCc1nc(Cl)c(CO)n1Cc1ccc(-c2ccccc2-c2nn[nH]n2)cc1` here?
A: inactive

Q: Which “activity change, negative = cytotoxicity” value does the source give for `CCOC(=O)[C@H](CCc1ccccc1)N[C@@H](C)C(=O)N1Cc2cc(OC)c(OC)cc2C[C@H]1C(=O)O` here?
A: -6.95%

Q: For `O=C1CCc2ccc(OCCCCN3CCN(c4cccc(Cl)c4Cl)CC3)cc2N1`, which “activity change, negative = cytotoxicity” value is on record?
A: -25.3%

Q: With `CCC(=O)O[C@H]1[C@H](O[C@@H]2[C@@H](C)[C@H](O[C@H]3C[C@@](C)(OC)[C@@H](O)[C@H](C)O3)[C@@H](C)C(=O)O[C@H](CC)[C@@](C)(O)[C@H](O)[C@@H](C)C(=O)[C@H](C)C[C@@]2(C)O)O[C@H](C)C[C@@H]1N(C)C` as the compound, how does the “activity change, negative = cytotoxicity” value read?
A: 1.94%

Q: For `NC(=O)N1c2ccccc2CC(=O)c2ccccc21`, which “outcome” value is on record?
A: inactive

Q: For `C[C@H]1O[C@H](O[C@H]2[C@H](O)[C@@H](O)[C@@H](O[C@H]3[C@H](O)[C@@H](O)[C@H](O)O[C@@H]3CO)O[C@@H]2CO)[C@H](O)[C@@H](O)[C@@H]1N[C@H]1C=C(CO)[C@@H](O)[C@H](O)[C@H]1O`, which “activity change, negative = cytotoxicity” value is on record?
A: -12.4%

Q: Which “outcome” value does the source give for `CCC1C(=O)OCC1Cc1cncn1C` (configuration not stated) here?
A: inactive

Q: With `Cc1ccsc1C(=CCCN1CCC[C@@H](C(=O)O)C1)c1sccc1C` as the compound, how does the “outcome” value read?
A: inactive

Q: With `COC(=O)CCc1ccc(OCC(O)CNC(C)C)cc1` (configuration not stated) as the compound, how does the “outcome” value read?
A: inactive
